pKd: −log10 of the molar value.
These compounds were tested on PDGFRA.
Work on O=C(Nc1ccccc1)Nc1cccc(Oc2ccc3nccn3n2)c1 yielded a pKd of 8.44.
Work on Cc1cccc(-c2nc(-c3ccc(S(C)(=O)=O)cc3)sc2-c2ccnc(NCCc3ccccc3)c2)c1 yielded a pKd of 6.26.
Work on CC(=O)Nc1nc2cnc(Nc3cc(NC(=O)c4cccc(CCC#N)c4)ccc3C)nc2s1 yielded a pKd of less than 5.00.
In the case of Cn1ccc2ncnc(Oc3ccc(NC(=O)Nc4ccccc4)cc3)c21, the pKd was 7.60.

These compounds were tested on PDGFRB.
Work on O=C(Nc1ccccc1)Nc1cccc(Oc2ccc3nccn3n2)c1 yielded a pKd of 9.00.
For Cc1ccc(NC(=O)Nc2cc(C(C)(C)C)nn2-c2ccccc2)cc1 [GSK1014915], the pKd was 6.47.
Cc1cccc(-c2nc(-c3ccc(S(C)(=O)=O)cc3)sc2-c2ccnc(NCCc3ccccc3)c2)c1 gave a pKd of 7.17.
Fc1cc(Cl)ccc1Nc1ccnc2cc(I)ccc12 [GW551191] was tested, and the pKd was 6.39.
For Cc1ccc(NC(=O)Nc2cccc(Cl)c2)cc1-c1ccc(C(=O)Nc2ccncc2)cc1 [GSK1398468], the pKd was 7.30.
CC(=O)Nc1nc2cnc(Nc3cc(NC(=O)c4cccc(CCC#N)c4)ccc3C)nc2s1 showed a pKd of less than 5.00.
Compound Cc1ccc(C(=O)Nc2ccc(Nc3ccnc4cc(-c5ccccn5)ccc34)cc2O)cc1.Cl [GW440146] has a pKd of 6.32.
Compound Fc1cc(Cl)ccc1Nc1ccnc2cc(-c3ccc(CN4CCCCC4)o3)ccc12 [GW560116] has a pKd of 6.68.
Cn1ccc2ncnc(Oc3ccc(NC(=O)Nc4ccccc4)cc3)c21 showed a pKd of 7.80.
For COC(=O)c1c(-c2ccccc2)c2cc(C(=O)O)ccc2c(=O)n1Cc1ccccc1, the pKd was 7.12.
Work on COC(=O)c1c(-c2ccccc2)c2cc(OC)ccc2c(=O)n1Cc1ccccc1 yielded a pKd of 6.96.
CC(C)(C)c1ccc(C(=O)Nc2cn3cc(-c4cccnc4)ccc3n2)cc1 was tested, and the pKd was 6.66.

What follows are compounds tested on PDPK1.
With CCCc1ccc(S(=O)(=O)NC2CCN(c3ccnc(Nc4ccc(F)cc4)n3)C2)cc1 (stereo not shown) [GSK1379715] the pKd was less than 5.00.
With CCn1c(-c2ccccn2)nc2cnccc21 [SB-736398] the pKd was less than 5.00.
With Fc1cc(Cl)ccc1Nc1ccnc2cc(-c3ccc(CN4CCCCC4)o3)ccc12 [GW560116] the pKd was less than 5.00.
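Also: kd values determined as follow-up on hits from a single-replicate KINOMEscan panel screen.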
